In PMC7862700, “An all-to-all approach to the identification of sequence-specific readers for epigenetic DNA modifications on cytosine”:

Assays:
Experiment in all cases: DAPPL (digital affinity profiling via proximity ligation, sequencing); 10 mM Tris-HCl pH 7.5, 50 mM NaCl, 1 mM DTT, 4% glycerol, room temperature, 30 min; GST-TFs on glutathione beads, 16-mer random dsDNA library, 0.1% formaldehyde crosslink after washing; high values mean tight binding
Conditions in all cases: protein: recombinant; tags: N-terminal GST; dsDNA, one strand shown
FLI1 = biological target: T1, FLI1 (Homo sapiens, UniProt Q01543 1-452)
T1 sequence: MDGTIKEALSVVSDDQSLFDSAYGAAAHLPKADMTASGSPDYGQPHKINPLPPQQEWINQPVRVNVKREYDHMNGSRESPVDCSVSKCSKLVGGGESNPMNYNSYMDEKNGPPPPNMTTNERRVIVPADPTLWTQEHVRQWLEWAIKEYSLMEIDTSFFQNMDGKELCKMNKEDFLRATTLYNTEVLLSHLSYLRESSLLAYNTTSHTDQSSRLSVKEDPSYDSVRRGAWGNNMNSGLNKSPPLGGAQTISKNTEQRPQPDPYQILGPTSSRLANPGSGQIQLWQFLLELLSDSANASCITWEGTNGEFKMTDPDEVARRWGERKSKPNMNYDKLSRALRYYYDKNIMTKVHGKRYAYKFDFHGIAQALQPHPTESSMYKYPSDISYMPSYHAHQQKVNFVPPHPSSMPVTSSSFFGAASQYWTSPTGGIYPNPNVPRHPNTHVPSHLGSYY
How it was run: (§1)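 In yeast, human transcription factors were expressed with a GST fusion, then pulled down on glutathione beads and given DNA barcodes. Pooled with a tag-only sample, they were exposed to 200 nmole of a 16-mer random double-stranded DNA library (Tris/NaCl/DTT/glycerol buffer, room temperature, 30 min), washed, crosslinked with 0.1% formaldehyde, proximity-ligated using BsaI/T4 ligase for 1 h at 37 °C, PCR-amplified and read on an Illumina NextSeq500. Each hexamer's frequency of reads for a factor, divided by the matching frequency for the tag-only sample, gives the binding signal.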

ELK1 = biological target: T2, ELK1 (Homo sapiens, UniProt P19419 1-428)
T2 sequence: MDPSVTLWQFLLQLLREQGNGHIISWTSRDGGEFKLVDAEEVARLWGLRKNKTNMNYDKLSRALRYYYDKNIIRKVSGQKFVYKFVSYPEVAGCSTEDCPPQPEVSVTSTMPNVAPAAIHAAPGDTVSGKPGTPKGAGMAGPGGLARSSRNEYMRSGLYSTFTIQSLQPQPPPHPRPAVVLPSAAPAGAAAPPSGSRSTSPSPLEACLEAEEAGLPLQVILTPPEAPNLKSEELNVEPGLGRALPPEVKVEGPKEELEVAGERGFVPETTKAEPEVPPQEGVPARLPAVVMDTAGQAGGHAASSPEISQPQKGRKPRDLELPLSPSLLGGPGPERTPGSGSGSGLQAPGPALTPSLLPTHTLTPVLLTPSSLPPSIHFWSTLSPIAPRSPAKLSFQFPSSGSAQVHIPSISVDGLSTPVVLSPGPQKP
How it was run: as §1

GABPA = biological target: T3, GABPA (Homo sapiens, UniProt Q06546 1-454)
T3 sequence: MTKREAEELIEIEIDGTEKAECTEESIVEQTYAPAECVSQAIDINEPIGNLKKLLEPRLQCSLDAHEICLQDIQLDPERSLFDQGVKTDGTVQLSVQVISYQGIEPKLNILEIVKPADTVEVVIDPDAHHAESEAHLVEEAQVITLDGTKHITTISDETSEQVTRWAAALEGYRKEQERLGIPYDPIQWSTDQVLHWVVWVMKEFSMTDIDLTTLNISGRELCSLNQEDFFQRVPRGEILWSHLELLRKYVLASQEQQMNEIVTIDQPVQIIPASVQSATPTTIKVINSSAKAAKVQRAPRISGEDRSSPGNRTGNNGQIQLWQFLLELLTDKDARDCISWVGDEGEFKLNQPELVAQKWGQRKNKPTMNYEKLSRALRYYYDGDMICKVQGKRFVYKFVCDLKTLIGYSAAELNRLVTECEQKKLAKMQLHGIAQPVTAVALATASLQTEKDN
How it was run: as §1

SPIB = SPIB (Homo sapiens, UniProt Q01892 1-262)
How it was run: as §1

ELK3 = biological target: T4, ELK3 (Homo sapiens, UniProt P41970 1-407)
T4 sequence: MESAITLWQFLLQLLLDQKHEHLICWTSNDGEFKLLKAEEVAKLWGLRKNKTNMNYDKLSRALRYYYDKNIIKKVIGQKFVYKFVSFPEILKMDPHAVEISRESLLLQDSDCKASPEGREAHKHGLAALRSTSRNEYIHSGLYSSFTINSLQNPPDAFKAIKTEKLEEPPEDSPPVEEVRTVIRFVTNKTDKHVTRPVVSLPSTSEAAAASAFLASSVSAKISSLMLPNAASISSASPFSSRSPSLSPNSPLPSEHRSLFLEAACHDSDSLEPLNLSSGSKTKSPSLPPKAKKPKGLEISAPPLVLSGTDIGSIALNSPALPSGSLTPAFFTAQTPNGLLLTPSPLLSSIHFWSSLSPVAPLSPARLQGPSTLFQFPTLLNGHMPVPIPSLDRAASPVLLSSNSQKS
How it was run: as §1

FEV = biological target: T5, FEV (Homo sapiens, UniProt Q99581 1-238)
T5 sequence: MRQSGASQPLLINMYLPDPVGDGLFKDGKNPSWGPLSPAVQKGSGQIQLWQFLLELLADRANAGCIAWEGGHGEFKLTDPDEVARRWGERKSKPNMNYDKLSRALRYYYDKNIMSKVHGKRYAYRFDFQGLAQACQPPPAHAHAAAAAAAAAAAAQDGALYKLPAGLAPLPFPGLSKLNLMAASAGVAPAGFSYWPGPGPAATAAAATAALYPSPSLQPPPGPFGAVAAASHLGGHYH
How it was run: as §1

ELF4 = ELF4 (Homo sapiens, UniProt Q99607 1-663)
How it was run: as §1

ELK4 = biological target: T6, ELK4 (Homo sapiens, UniProt P28324-2 1-405)
T6 sequence: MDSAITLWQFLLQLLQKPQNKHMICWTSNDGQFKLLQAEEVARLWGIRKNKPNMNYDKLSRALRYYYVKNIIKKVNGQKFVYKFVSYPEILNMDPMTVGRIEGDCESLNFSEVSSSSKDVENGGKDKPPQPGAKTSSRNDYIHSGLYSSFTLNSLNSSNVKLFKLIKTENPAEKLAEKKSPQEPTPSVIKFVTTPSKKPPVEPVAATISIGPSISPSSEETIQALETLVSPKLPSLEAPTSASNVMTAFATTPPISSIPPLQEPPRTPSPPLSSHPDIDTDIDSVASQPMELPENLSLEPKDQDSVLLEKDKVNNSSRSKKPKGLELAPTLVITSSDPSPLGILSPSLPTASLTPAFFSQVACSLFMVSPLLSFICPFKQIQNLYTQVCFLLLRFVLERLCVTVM
How it was run: as §1

ETV2 = biological target: T7, ETV2 (Homo sapiens, UniProt O00321 1-342)
T7 sequence: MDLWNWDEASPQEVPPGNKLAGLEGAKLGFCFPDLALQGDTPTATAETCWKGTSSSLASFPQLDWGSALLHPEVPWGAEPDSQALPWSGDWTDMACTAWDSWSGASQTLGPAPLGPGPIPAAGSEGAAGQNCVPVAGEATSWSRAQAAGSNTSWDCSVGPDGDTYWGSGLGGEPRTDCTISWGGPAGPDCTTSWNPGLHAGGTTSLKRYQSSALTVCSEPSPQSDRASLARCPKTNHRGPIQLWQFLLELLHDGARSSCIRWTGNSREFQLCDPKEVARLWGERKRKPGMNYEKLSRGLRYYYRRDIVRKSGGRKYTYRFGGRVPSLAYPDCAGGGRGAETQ
How it was run: as §1

ELF3 = biological target: T8, ELF3 (Homo sapiens, UniProt P78545 1-371)
T8 sequence: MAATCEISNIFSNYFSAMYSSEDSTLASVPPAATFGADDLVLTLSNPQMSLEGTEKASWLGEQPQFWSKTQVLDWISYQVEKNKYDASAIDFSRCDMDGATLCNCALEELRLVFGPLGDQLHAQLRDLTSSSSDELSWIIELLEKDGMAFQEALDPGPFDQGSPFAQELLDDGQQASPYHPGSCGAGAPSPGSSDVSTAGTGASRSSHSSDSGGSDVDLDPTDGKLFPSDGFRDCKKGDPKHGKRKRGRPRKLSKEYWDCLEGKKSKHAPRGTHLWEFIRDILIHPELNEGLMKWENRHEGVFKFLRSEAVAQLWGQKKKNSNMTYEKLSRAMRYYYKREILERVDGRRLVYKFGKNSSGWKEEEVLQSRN
How it was run: as §1

CRX = CRX (Homo sapiens, UniProt O43186 1-299)
How it was run: as §1

ETV1 = ETV1 (Homo sapiens, UniProt P50549 1-477)
How it was run: as §1

ETV3L = biological target: T9, ETV3L (Homo sapiens, UniProt Q6ZN32 1-361)
T9 sequence: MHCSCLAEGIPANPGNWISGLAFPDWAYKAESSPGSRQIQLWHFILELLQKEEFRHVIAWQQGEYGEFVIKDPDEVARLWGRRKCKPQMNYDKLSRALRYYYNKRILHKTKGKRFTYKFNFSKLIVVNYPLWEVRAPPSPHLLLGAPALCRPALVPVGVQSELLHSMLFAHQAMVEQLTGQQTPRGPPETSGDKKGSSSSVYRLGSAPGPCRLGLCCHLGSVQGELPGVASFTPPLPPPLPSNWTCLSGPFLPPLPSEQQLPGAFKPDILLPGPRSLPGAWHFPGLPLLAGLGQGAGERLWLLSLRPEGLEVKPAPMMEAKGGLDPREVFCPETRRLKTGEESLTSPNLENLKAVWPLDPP
How it was run: as §1

ETS2 = biological target: T10, ETS2 (Homo sapiens, UniProt P15036 1-469)
T10 sequence: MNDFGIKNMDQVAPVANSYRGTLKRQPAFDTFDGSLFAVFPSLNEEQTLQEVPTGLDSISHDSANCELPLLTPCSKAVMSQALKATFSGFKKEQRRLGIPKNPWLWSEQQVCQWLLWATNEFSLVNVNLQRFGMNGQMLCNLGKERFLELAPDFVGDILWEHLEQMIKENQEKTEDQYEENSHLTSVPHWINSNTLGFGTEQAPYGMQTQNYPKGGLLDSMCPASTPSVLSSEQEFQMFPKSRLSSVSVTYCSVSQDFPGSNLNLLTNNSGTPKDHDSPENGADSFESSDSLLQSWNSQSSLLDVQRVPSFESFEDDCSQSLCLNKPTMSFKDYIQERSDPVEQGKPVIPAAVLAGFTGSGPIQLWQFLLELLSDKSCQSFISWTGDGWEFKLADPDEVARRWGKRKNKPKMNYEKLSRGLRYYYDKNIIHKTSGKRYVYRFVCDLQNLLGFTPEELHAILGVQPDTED
How it was run: as §1

SPDEF = biological target: T11, SPDEF (Homo sapiens, UniProt O95238 1-335)
T11 sequence: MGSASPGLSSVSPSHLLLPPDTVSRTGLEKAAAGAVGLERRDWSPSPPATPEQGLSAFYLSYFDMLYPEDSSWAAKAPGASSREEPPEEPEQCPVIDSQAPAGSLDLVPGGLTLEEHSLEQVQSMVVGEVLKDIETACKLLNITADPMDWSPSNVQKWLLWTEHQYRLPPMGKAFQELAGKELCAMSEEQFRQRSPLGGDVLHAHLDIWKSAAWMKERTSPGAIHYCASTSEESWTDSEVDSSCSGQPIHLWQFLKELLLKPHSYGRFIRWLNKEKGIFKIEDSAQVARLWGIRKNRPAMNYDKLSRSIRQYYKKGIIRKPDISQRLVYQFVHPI
How it was run: as §1

ETV6 = ETV6 (Homo sapiens, UniProt P41212 1-452)
How it was run: as §1

Sequence of CRX (O43186 whole entry): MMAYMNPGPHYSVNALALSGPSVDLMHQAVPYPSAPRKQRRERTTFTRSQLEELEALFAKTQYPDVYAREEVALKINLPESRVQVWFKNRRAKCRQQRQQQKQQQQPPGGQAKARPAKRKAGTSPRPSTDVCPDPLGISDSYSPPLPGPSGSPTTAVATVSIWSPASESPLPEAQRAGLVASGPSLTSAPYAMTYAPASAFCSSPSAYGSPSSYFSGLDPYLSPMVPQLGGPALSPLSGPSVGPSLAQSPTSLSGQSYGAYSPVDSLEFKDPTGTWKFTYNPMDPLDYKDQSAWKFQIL
Sequence of ETV1 (P50549 whole entry): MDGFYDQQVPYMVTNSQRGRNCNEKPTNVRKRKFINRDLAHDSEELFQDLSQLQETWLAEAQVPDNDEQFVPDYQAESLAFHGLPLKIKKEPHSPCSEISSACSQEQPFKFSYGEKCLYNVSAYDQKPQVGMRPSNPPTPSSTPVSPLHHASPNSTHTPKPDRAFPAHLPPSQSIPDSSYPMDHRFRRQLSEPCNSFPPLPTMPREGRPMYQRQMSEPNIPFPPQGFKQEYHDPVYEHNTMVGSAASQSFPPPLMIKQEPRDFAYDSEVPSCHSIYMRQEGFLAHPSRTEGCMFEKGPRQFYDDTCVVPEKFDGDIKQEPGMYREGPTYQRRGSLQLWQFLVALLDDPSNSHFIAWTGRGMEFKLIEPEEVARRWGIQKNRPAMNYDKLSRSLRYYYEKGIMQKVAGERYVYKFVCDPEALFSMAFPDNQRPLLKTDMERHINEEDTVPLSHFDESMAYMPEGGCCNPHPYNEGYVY
Sequence of ELF4 (Q99607 whole entry): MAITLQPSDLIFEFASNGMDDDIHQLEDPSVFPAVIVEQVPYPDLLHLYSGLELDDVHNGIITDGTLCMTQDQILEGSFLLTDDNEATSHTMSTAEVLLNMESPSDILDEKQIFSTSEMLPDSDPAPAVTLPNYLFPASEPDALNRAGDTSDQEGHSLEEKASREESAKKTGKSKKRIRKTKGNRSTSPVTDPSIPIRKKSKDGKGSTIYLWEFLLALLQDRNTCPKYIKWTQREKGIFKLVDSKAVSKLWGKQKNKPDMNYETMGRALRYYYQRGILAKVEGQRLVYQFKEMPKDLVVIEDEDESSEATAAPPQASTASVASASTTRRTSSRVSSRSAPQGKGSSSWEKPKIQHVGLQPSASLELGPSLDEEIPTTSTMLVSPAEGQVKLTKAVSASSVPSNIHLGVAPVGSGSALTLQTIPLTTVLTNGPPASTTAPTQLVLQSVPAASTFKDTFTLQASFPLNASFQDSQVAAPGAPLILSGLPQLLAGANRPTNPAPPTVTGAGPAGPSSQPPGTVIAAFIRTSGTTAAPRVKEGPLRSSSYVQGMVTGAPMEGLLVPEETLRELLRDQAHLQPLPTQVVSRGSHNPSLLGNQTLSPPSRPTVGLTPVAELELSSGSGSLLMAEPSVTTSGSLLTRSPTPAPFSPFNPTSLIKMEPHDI
Sequence of SPIB (Q01892 whole entry): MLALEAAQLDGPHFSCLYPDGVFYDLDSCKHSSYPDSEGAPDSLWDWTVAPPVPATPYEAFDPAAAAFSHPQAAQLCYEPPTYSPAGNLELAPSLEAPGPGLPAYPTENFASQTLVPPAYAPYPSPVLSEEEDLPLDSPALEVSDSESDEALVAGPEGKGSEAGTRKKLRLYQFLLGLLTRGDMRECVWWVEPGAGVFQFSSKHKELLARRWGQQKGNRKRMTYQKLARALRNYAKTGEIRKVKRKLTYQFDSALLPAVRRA
Sequence of ETV6 (P41212 whole entry): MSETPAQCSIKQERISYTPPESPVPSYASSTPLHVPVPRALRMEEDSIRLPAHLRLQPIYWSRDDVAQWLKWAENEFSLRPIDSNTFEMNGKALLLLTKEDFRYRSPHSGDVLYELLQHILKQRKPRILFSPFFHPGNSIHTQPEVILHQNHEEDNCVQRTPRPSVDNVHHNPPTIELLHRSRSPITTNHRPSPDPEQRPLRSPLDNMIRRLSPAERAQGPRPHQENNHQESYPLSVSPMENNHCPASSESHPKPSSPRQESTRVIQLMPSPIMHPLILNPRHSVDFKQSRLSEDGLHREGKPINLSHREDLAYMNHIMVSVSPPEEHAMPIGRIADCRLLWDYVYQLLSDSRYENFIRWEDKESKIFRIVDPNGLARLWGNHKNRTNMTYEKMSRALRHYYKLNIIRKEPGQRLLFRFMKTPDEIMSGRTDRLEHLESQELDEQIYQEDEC

Which binding signal (FLI1) does the source give for TCAGCC here?
The binding signal was 1 fold enrichment (6-mer frequency, TF over GST control).

What about the binding signal (ELK1) of the same sequence?
The binding signal was 1.11 fold enrichment (6-mer frequency, TF over GST control).

And the binding signal (GABPA)?
Its binding signal is 1.06 fold enrichment (6-mer frequency, TF over GST control).

What about the binding signal (SPIB) of the same sequence?
The binding signal was 1.05 fold enrichment (6-mer frequency, TF over GST control).

And the binding signal (ELK3)?
The binding signal was 1.13 fold enrichment (6-mer frequency, TF over GST control).

What about the binding signal (FEV) of the same sequence?
Its binding signal is 1.04 fold enrichment (6-mer frequency, TF over GST control).

What about the binding signal (ELF4) of the same sequence?
The binding signal was 1.11 fold enrichment (6-mer frequency, TF over GST control).

And the binding signal (ELK4)?
Its binding signal is 1.02 fold enrichment (6-mer frequency, TF over GST control).

And the binding signal (ETV2)?
Its binding signal is 1.03 fold enrichment (6-mer frequency, TF over GST control).

What about the binding signal (ELF3) of the same sequence?
Its binding signal is 1 fold enrichment (6-mer frequency, TF over GST control).

What about the binding signal (CRX) of the same sequence?
Its binding signal is 1.17 fold enrichment (6-mer frequency, TF over GST control).

And the binding signal (ETV1)?
The binding signal was 1.02 fold enrichment (6-mer frequency, TF over GST control).

And the binding signal (ETV3L)?
The binding signal was 1.02 fold enrichment (6-mer frequency, TF over GST control).

What about the binding signal (ETS2) of the same sequence?
The binding signal was 1 fold enrichment (6-mer frequency, TF over GST control).

And the binding signal (SPDEF)?
Its binding signal is 1.03 fold enrichment (6-mer frequency, TF over GST control).

What about the binding signal (ETV6) of the same sequence?
The binding signal was 1.01 fold enrichment (6-mer frequency, TF over GST control).
